# Source: PubChem BioAssay AID1159580 (chemical genetic matrix, 2015)
# The campaign covered roughly 5,500 compounds. About 2,000 (36%) were called active. Roughly 18% stayed inconclusive and do not appear here. This is one part of the list. Unmarked numbers belong to inactive results. Rule as the data show it: active = normalized growth mostly below about 0.91 (no sharp cut-off); inconclusive = no clear call, values can overlap the other calls; inactive = mostly above about 0.92.
# Experiment: chemical genetic growth profiling, strain panel (AID 1159580);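 also: tested at 20 µM; growth read once vehicle control cultures reached saturation at 30 °C; 1 = growth at the plate median or of vehicle wells; lower values mean less growth of the strain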
# Settings: S. cerevisiae deletion strains, growth OD
# [1] = locus YAL040C, strain CLN3, active compounds read low
# [2] = locus YCL061C, strain MRC1 (second series), active compounds read low
# [3] = locus YDR150W, strain NUM1, active compounds read low
# [4] = locus YER002W, strain NOP16, active compounds read low
# [5] = locus YJR075W, strain HOC1, active compounds read low
# [6] = locus YNL175C, strain NOP13, active compounds read low
# [7] = locus YNL197C, strain WHI3, active compounds read low
# [8] = locus YNL224C, strain SQS1, active compounds read low
# [9] = locus YOR083W, strain WHI5 (second series), active compounds read low
compound,measurement,setting,value
C[N+](C)(C)CCO,normalized growth,[1],1.04
same,normalized growth,[2],1.02
same,normalized growth,[3],1.05
same,normalized growth,[4],0.998
same,normalized growth,"locus YGR229C, strain SMI1, active compounds read low",1.06
same,normalized growth,[5],1.09 [resistant] (active)
same,normalized growth,"locus YMR263W, strain SAP30, active compounds read low",1.01
same,normalized growth,[6],1.02
same,normalized growth,[7],0.996
same,normalized growth,[8],1.01
same,normalized growth,[9],1.08
O=C(Nc1ccc(C(=O)O)c(O)c1)c1ccccc1,normalized growth,"locus YAL021C, strain ccr4, active compounds read low",0.968
same,normalized growth,"locus YAL026C, strain drs2, active compounds read low",0.982
same,normalized growth,"locus YAL030W, strain snc1, active compounds read low",0.952
same,normalized growth,"locus YBL061C, strain skt5, active compounds read low",0.977
same,normalized growth,"locus YBR009C, strain hhf1, active compounds read low",0.97
same,normalized growth,"locus YBR023C, strain chs3, active compounds read low",0.991
same,normalized growth,"locus YBR171W, strain sec66, active compounds read low",0.968
same,normalized growth,"locus YBR231C, strain swc5, active compounds read low",0.972
same,normalized growth,"locus YBR279W, strain paf1, active compounds read low",0.989
same,normalized growth,"locus YCL011C, strain gbp2, active compounds read low",0.979
same,normalized growth,"locus YCL016C, strain dcc1, active compounds read low",0.979
same,normalized growth,"locus YCL061C, strain MRC1, active compounds read low",0.989
same,normalized growth,"locus YCL069W, strain vba3, active compounds read low",0.987
same,normalized growth,"locus YCR088W, strain abp1, active compounds read low",0.987
same,normalized growth,"locus YDL005C, strain med2, active compounds read low",0.978
same,normalized growth,"locus YDL040C, strain nat1, active compounds read low",0.976
same,normalized growth,"locus YDR001C, strain nth1, active compounds read low",0.964
same,normalized growth,"locus YDR069C, strain doa4, active compounds read low",0.974
same,normalized growth,"locus YDR137W, strain rgp1, active compounds read low",0.916
same,normalized growth,"locus YDR159W, strain sac3, active compounds read low",0.985
same,normalized growth,"locus YDR195W, strain ref2",0.952
same,normalized growth,"locus YDR297W, strain sur2, active compounds read low",0.976
same,normalized growth,"locus YDR334W, strain swr1, active compounds read low",0.942
same,normalized growth,"locus YDR335W, strain msn5, active compounds read low",0.972
same,normalized growth,"locus YDR392W, strain spt3, active compounds read low",0.986
same,normalized growth,"locus YEL003W, strain gim4, active compounds read low",0.974
same,normalized growth,"locus YEL037C, strain rad23, active compounds read low",0.992
same,normalized growth,"locus YEL061C, strain CIN8 (second series), active compounds read low",0.976
same,normalized growth,"locus YER015W, strain faa2, active compounds read low",0.968
same,normalized growth,"locus YER016W, strain bim1, active compounds read low",0.979
same,normalized growth,"locus YER111C, strain swi4, active compounds read low",0.992
same,normalized growth,"locus YER155C, strain BEM2 (second series), active compounds read low",0.967
same,normalized growth,"locus YFR010W, strain ubp6, active compounds read low",0.963
same,normalized growth,"locus YGL167C, strain pmr1, active compounds read low",0.989
same,normalized growth,"locus YGL173C, strain kem1, active compounds read low",0.967
same,normalized growth,"locus YGL227W, strain vid30, active compounds read low",0.974
same,normalized growth,"locus YGL240W, strain doc1, active compounds read low",0.977
same,normalized growth,"locus YGL253W, strain hxk2, active compounds read low",0.986
same,normalized growth,"locus YHR013C, strain ard1, active compounds read low",0.962
same,normalized growth,"locus YHR027C, strain rpn1, active compounds read low",0.964
same,normalized growth,"locus YHR030C, strain SLT2, active compounds read low",0.937
same,normalized growth,"locus YHR079C, strain IRE1, active compounds read low",0.939
same,normalized growth,"locus YHR142W, strain chs7, active compounds read low",0.968
same,normalized growth,"locus YJL092W, strain hpr5, active compounds read low",0.999
same,normalized growth,"locus YJL095W, strain BCK1 (second series), active compounds read low",0.981
same,normalized growth,"locus YJL095W, strain BCK1, active compounds read low",0.976
same,normalized growth,"locus YJL115W, strain asf1, active compounds read low",0.974
same,normalized growth,"locus YJL129C, strain trk1, active compounds read low",0.999
same,normalized growth,"locus YJL154C, strain vps35, active compounds read low",0.965
same,normalized growth,"locus YJL164C, strain tpk1, active compounds read low",0.983
same,normalized growth,"locus YJL166W, strain qcr8, active compounds read low",0.973
same,normalized growth,"locus YJL187C, strain SWE1, active compounds read low",0.984
same,normalized growth,"locus YJR066W, strain TOR1, active compounds read low",0.908
same,normalized growth,"locus YKL160W, strain elf1, active compounds read low",0.981
same,normalized growth,"locus YKR026C, strain gcn3, active compounds read low",0.99
same,normalized growth,"locus YKR091W, strain srl3, active compounds read low",0.984
same,normalized growth,"locus YLL001W, strain dnm1, active compounds read low",0.983
same,normalized growth,"locus YLL026W, active compounds read low",0.958
same,normalized growth,"locus YLL041C, strain sdh2, active compounds read low",0.979
same,normalized growth,"locus YLR027C, strain aat2, active compounds read low",0.968
same,normalized growth,"locus YLR113W, strain HOG1, active compounds read low",0.974
same,normalized growth,"locus YLR221C, strain rsa3, active compounds read low",0.984
same,normalized growth,"locus YLR258W, strain gsy2, active compounds read low",0.987
same,normalized growth,"locus YLR262C, strain YPT6 (second series), active compounds read low",0.938
same,normalized growth,"locus YLR320W, strain mms22, active compounds read low",0.973
same,normalized growth,"locus YLR342W, strain FKS1, active compounds read low",0.978
same,normalized growth,"locus YLR357W, strain rsc2, active compounds read low",1
same,normalized growth,"locus YLR370C, strain arc18, active compounds read low",0.975
same,normalized growth,"locus YLR384C, strain iki3, active compounds read low",0.962
same,normalized growth,"locus YML120C, strain ndi1, active compounds read low",0.986
same,normalized growth,"locus YMR058W, strain fet3, active compounds read low",0.984
same,normalized growth,"locus YMR125W, strain sto1, active compounds read low",0.984
same,normalized growth,"locus YMR129W, active compounds read low",0.989
same,normalized growth,"locus YMR205C, strain PFK2, active compounds read low",0.969
same,normalized growth,"locus YMR231W, strain pep5, active compounds read low",0.984
same,normalized growth,"locus YNL071W, strain lat1, active compounds read low",0.978
same,normalized growth,"locus YNL183C, strain NPR1, active compounds read low",0.92
same,normalized growth,"locus YNL209W, strain ssb2, active compounds read low",0.957
same,normalized growth,"locus YNL248C, strain rpa49, active compounds read low",0.986
same,normalized growth,"locus YNL322C, strain KRE1 (second series), active compounds read low",0.97
same,normalized growth,"locus YNR049C, strain mso1, active compounds read low",0.967
same,normalized growth,"locus YOR001W, strain rrp6, active compounds read low",0.982
same,normalized growth,"locus YOR070C, strain gyp1, active compounds read low",0.976
same,normalized growth,"locus YOR080W, strain dia2, active compounds read low",0.975
same,normalized growth,"locus YOR083W, strain WHI5, active compounds read low",0.984
same,normalized growth,"locus YOR106W, strain vam3, active compounds read low",0.989
same,normalized growth,"locus YOR231W, strain MKK1, active compounds read low",0.941
same,normalized growth,"locus YOR265W, strain rbl2, active compounds read low",0.988
same,normalized growth,"locus YOR270C, strain vph1, active compounds read low",0.972
same,normalized growth,"locus YOR290C, strain snf2, active compounds read low",0.99
same,normalized growth,"locus YPL051W, strain arl3, active compounds read low",0.981
same,normalized growth,"locus YPL078C, strain atp4, active compounds read low",0.97
same,normalized growth,"locus YPL106C, strain sse1, active compounds read low",0.918
same,normalized growth,"locus YPL240C, strain hsp82, active compounds read low",0.982
same,normalized growth,"locus YPL256C, strain CLN2, active compounds read low",0.963
COc1ccc(C(=O)NCc2cccnc2)cc1C(=O)NCc1cccnc1,normalized growth,[1],0.994
same,normalized growth,[2],1.01
same,normalized growth,[3],1
same,normalized growth,"locus YDR363W, strain ESC2, active compounds read low",1
same,normalized growth,[4],0.997
same,normalized growth,[5],1.02
same,normalized growth,"locus YMR307W, strain GAS1, active compounds read low",1.01
same,normalized growth,"locus YNL128W, strain TEP1, active compounds read low",1.01
same,normalized growth,"locus YNL153C, strain GIM3, active compounds read low",1.02
same,normalized growth,[6],1.02
same,normalized growth,[7],1.04
same,normalized growth,[8],1
same,normalized growth,[9],1.02
